Data as given in paper PMC4336329 (PLoS ONE, 2015).
About 2,200 (0.71%) of roughly 310,000 compounds showed an effect of 50% or more. The effect is printed as a negative number. Only a selection was taken, and strong results are over-represented in it overall.

Target: human ether-à-go-go-related gene (hERG) potassium channel (human, UniProt Q12809)
Assay: primary screen, population patch clamp on CHO cells stably expressing hERG; higher = less effect of the substance
Description: Briefly, Chinese hamster ovary (CHO) cells stably expressing the hERG channel were dislodged from tissue culture flasks and dispensed into PPC plates. […] During the recording, background leak currents were estimated by a 100 ms step to -80 mV from an initial holding potential of -70 mV and subtracted from the subsequent current measurement. The campaign was conducted in two phases using slight differences in recording protocol. In the first phase, the initial voltage pulse used a 100 ms step to -30 mV from a holding potential of -70 mV, a 2 s conditioning step to +25 mV, and a 2 s test step to -30 mV. During the second phase of the screen, the potential during the conditioning step was raised to +45 mV. In both phases of the campaign, a secondary voltage pulse was applied using the same parameters as the second phase initial pulse. The initial and secondary pulses were applied in the absence of compound, and upon application of 1 μM and 10 μM test concentrations. Small molecule effects on hERG current density were quantified by […].

human ether-à-go-go-related gene (hERG) potassium channel, sequence (Q12809 whole entry, looked up): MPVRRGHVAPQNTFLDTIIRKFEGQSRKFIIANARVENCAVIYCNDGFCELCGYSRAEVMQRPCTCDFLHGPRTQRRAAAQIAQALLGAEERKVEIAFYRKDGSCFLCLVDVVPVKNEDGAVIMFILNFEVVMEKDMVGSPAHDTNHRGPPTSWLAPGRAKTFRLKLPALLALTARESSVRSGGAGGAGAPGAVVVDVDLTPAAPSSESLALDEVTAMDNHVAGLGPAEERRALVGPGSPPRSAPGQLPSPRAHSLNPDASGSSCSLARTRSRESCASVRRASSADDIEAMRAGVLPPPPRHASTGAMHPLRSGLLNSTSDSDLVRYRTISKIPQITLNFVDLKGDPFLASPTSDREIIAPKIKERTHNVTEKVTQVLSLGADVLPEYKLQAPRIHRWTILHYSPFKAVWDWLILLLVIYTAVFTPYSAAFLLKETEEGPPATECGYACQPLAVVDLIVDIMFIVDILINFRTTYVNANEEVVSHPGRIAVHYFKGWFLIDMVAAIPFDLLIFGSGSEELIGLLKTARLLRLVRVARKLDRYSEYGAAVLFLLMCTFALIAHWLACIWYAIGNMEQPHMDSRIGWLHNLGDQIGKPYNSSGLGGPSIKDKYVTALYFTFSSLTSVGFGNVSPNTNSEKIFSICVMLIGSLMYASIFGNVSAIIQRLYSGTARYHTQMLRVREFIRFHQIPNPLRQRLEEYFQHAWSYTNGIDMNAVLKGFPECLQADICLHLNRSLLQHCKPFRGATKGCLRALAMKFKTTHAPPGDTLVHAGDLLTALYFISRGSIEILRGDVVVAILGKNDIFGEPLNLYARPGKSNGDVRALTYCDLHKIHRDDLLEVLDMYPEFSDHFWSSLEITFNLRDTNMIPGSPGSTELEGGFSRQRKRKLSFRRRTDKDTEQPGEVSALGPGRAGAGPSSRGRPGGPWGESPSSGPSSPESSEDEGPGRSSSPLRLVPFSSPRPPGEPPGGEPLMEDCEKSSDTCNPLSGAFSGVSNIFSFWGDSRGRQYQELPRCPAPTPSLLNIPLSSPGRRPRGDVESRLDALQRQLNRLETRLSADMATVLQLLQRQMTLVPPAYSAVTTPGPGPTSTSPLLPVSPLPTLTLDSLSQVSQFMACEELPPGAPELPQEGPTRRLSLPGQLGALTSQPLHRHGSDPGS

Going from `COc1ccc(OC)c(/C=N/N(C)c2ccccc2)c1` to `COc1ccc(OC)c(NC(=O)CN2CCC(NC(=O)c3ccccc3C)CC2)c1`, the “hERG current change (%, negative = inhibition) at 1uM” value falls from 12.4% to -4.31%.

Compared with `O=C(NCCCCO)C(F)(F)C(F)(F)C(F)(F)C(=O)NCCCCO`, `CCCCCn1c(SCC(=O)OCC)nc2cc(C(=O)NCc3ccco3)ccc2c1=O` is lower in “hERG current change (%, negative = inhibition) at 1uM” value: 14.4% for the first, 12.8% for the second.

Compared with `CCC(CC)C(=O)c1c[nH]c(C(=O)NCc2ccncc2)c1`, `C=CCn1c(SCC(=O)OCC)nc2cc(C(=O)NCc3ccco3)ccc2c1=O` is lower in “hERG current change (%, negative = inhibition) at 1uM” value: 10% for the first, -9.92% for the second.

Going from `Cc1ccccc1N1CCN(CC(=O)Nc2ccccc2C(=O)NC2CC2)CC1` to `CCOc1ccccc1N1CCN(CC(=O)Nc2ccccc2C(=O)NC2CC2)CC1`, the “hERG current change (%, negative = inhibition) at 1uM” value rises from -35.4% to -23.5%.

First: COc1cc2c(cc1OC)CN(CC(=O)Nc1ccccc1C(=O)NC1CC1)CC2
Second: COc1cc(C)c(CN2CCN(CC(=O)Nc3ccccc3C(=O)NC3CC3)CC2)cc1OC
The “hERG current change (%, negative = inhibition) at 1uM” value of the first is higher: -6.04% for the first, -87.6% for the second.

First: CCOc1ccccc1C(=O)NC1CCN(CC(=O)Nc2cc(OC)ccc2OC)CC1
Second: COc1ccc(OC)c(CN2CCN(CC(=O)Nc3ccccc3C(=O)NC3CC3)CC2)c1
The “hERG current change (%, negative = inhibition) at 1uM” value of the first is higher: -25.6% for the first, -87.6% for the second.

Going from `COc1ccc(CN2CCN(CC(=O)Nc3ccccc3C(=O)NC3CC3)CC2)cc1F` to `COc1ccc(F)cc1CN1CCN(CC(=O)Nc2ccccc2C(=O)NC2CC2)CC1`, the “hERG current change (%, negative = inhibition) at 1uM” value rises from -99.6% to -88.8%.

Compared with `CC(=O)c1ccc(N2CCN(CC(=O)Nc3ccccc3C(=O)NC3CC3)CC2)c(F)c1`, `O=C(CN1CCN(S(=O)(=O)c2ccc(F)c(F)c2)CC1)Nc1ccccc1C(=O)NC1CC1` is lower in “hERG current change (%, negative = inhibition) at 1uM” value: -5.91% for the first, -23.7% for the second.

Compared with `COc1ccccc1OCC(=O)Nc1ccccc1C(=O)NC1CC1`, `O=C(Nc1ccccc1C(=O)N1CCCCCC1)c1ccccc1Cl` is higher in “hERG current change (%, negative = inhibition) at 1uM” value: 1.98% for the first, 13.6% for the second.

First: COc1ccc(NC(=O)CS(=O)(=O)c2ccc(F)cc2)cc1
Second: O=C(CSc1ccc(F)cc1)Nc1ccc(Br)cc1
The “hERG current change (%, negative = inhibition) at 1uM” value of the first is lower: 10.6% for the first, 13.9% for the second.

Compared with `Cc1ccc(-c2cc(C(F)(F)F)n3nc(C(=O)Nc4ccon4)cc3n2)cc1C`, `CC(=O)c1cccc(Nc2cc(C)nc3ccc(C)cc23)c1.Cl` is lower in “hERG current change (%, negative = inhibition) at 1uM” value: 7.99% for the first, -13.7% for the second.

Going from `COCC(=O)N1CCCC(C(=O)c2ccc(-c3ccccc3)cc2)C1` (stereo not shown) to `NC(=O)COC(=O)c1ccc(Oc2ccccc2)cc1`, the “hERG current change (%, negative = inhibition) at 1uM” value rises from 0.927% to 4.12%.

Going from `O=C1/C(=C/c2cccc(Cl)c2)CSc2sccc21` to `CC1(c2nnc(-c3ccncc3)o2)CC(c2cccc(Cl)c2)=NO1` (stereo not shown), the “hERG current change (%, negative = inhibition) at 1uM” value falls from 16% to 13.4%.

Compared with `COc1ccc(COc2ccc(S(=O)(=O)N3CCCC3)cc2C(N)=O)cc1F`, `COc1cccc(CNC(=O)C2CCN(S(=O)(=O)c3ccc4c(c3)CCC(=O)N4)CC2)c1` is lower in “hERG current change (%, negative = inhibition) at 1uM” value: 17.7% for the first, 17.5% for the second.

Compared with `CCOC(=O)c1oc2cc(OCC(N)=O)ccc2c(=O)c1-c1ccc(OC)c(OC)c1`, `CCOC(=O)c1cc2cc(OCc3ccccc3)ccc2nc1C` is lower in “hERG current change (%, negative = inhibition) at 1uM” value: 15.2% for the first, 8.83% for the second.

Compared with `O=C(O)c1ccccc1NS(=O)(=O)c1ccccc1C(F)(F)F`, `O=C(Nc1ccccc1N1CCCC1)c1ccccc1F` is higher in “hERG current change (%, negative = inhibition) at 1uM” value: 5.14% for the first, 6.48% for the second.

Compared with `O=C(Nc1ccc2nc3n(c(=O)c2c1)CCCCC3)c1ccccc1[N+](=O)[O-]`, `O=C(Nc1ccccc1C(=O)N1CCCCC1)c1ccc(Cl)cc1Cl` is lower in “hERG current change (%, negative = inhibition) at 1uM” value: 14.6% for the first, -79.6% for the second.

Compared with `CC1CN(C(=S)Nc2cccc(Cl)c2Cl)CC(C)O1` (stereo not shown), `O=C(Nc1ccccc1C(=O)N1CCCC1)c1ccc(Cl)cc1Cl` is higher in “hERG current change (%, negative = inhibition) at 1uM” value: 2.73% for the first, 10.3% for the second.

First: Cc1ccc(C(=O)Oc2coc(CSc3nnc(NC(=O)c4cccs4)s3)cc2=O)cc1
Second: COC(=O)c1ccc(N2CCOCC2)c(NC(=O)c2cccs2)c1
The “hERG current change (%, negative = inhibition) at 1uM” value of the first is higher: 13.4% for the first, 0.514% for the second.

First: Cc1ccc(C(=O)/C=C\NCc2ccccc2)cc1
Second: O=C(Oc1ccc2ccccc2c1)c1ccco1
The “hERG current change (%, negative = inhibition) at 1uM” value of the first is higher: 7.27% for the first, -0.657% for the second.

First: N=c1c(S(=O)(=O)c2ccc(Cl)cc2)cc2c(=O)n3ccccc3nc2n1C1CCCC1
Second: N=c1c(C(=O)NC2CCCC2)cc2c(=O)n3ccccc3nc2n1C1CCCC1
The “hERG current change (%, negative = inhibition) at 1uM” value of the first is higher: 13.9% for the first, -89.1% for the second.

Going from `N=c1c(C(=O)NC2CCCC2)cc2c(=O)n3ccccc3nc2n1C1CCCCC1` to `Cn1c(C(=O)NC2CCCCC2)cc2c(=O)n3ccccc3nc21`, the “hERG current change (%, negative = inhibition) at 1uM” value rises from -86.9% to 13.4%.

First: O=C(NC1CCCCCC1)c1cc2c(=O)n3ccccc3nc2s1
Second: O=C(NCC1CCCO1)c1ccc2c(=O)n(Cc3ccco3)c(SCC(=O)N3CCCC3)nc2c1 (stereo not shown)
The “hERG current change (%, negative = inhibition) at 1uM” value of the first is higher: 8.59% for the first, -54% for the second.

Compared with `O=P(C(Cl)Cl)(N1CCOCC1)N1CCOCC1`, `O=C(Nc1cc(C(=O)N2CCOCC2)ccc1N1CCCC1)c1cccs1` is lower in “hERG current change (%, negative = inhibition) at 1uM” value: 17.8% for the first, -78.2% for the second.

Compared with `CC(=O)Nc1cccc(NC(=O)CSc2nnc3ccc(-c4cccnc4)nn23)c1`, `CCn1c(SCC(=O)Nc2cccc(C)n2)nnc1-c1ccco1` is lower in “hERG current change (%, negative = inhibition) at 1uM” value: 13.1% for the first, 0.773% for the second.

First: CCn1cc(/C=C/C(=O)Nc2c(C)nn(Cc3ccccc3)c2C)cn1
Second: CCN(C(=O)CSc1nnnn1-c1ccccc1)c1c(N)n(Cc2ccccc2)c(=O)[nH]c1=O
The “hERG current change (%, negative = inhibition) at 1uM” value of the first is lower: 6.45% for the first, 15.9% for the second.

First: Cc1nc(-c2ccccc2)nc2[nH]c(C(C)C)cc(=O)c12
Second: CC(=O)c1ccc(Nc2cc(C)nc3ccc(C)cc23)cc1
The “hERG current change (%, negative = inhibition) at 1uM” value of the first is higher: -5.88% for the first, -53.2% for the second.

Compared with `COC(=O)c1ccc(Nc2cc(C)nc3ccc(C)cc23)cc1.Cl`, `O=C(Oc1ccc2ccc(=O)oc2c1)c1ccccc1` is higher in “hERG current change (%, negative = inhibition) at 1uM” value: -9.09% for the first, 9.28% for the second.

First: CCCCNC(=O)N1CCCN(c2ccc(C#N)cn2)CC1
Second: Cc1nnsc1C(=O)N1CCN(c2ccc(C#N)cn2)CC1
The “hERG current change (%, negative = inhibition) at 1uM” value of the first is lower: -11.6% for the first, 3.48% for the second.

Compared with `N#Cc1ccc(N2CCCNCC2)nc1`, `N#Cc1ccc(N2CCOCC2)nc1` is higher in “hERG current change (%, negative = inhibition) at 1uM” value: -90.9% for the first, 1.37% for the second.

Going from `Cc1ccc(NC(=O)COC(=O)Cn2cnc3c2c(=O)n(C)c(=O)n3C)c(Cl)c1` to `CCc1ccc(NC(=O)CSCCN2C(=O)c3ccccc3C2=O)cc1`, the “hERG current change (%, negative = inhibition) at 1uM” value falls from 13.3% to -8.99%.

First: Cc1ccc(C(=O)COC(=O)C2C3C=CC(C3)C2C(=O)OCC(=O)c2ccc(C)c(C)c2)cc1C (stereo not shown)
Second: CCOC(=O)CSc1nc2cc(C(=O)NCC3CCCO3)ccc2c(=O)n1Cc1ccco1 (stereo not shown)
The “hERG current change (%, negative = inhibition) at 1uM” value of the first is higher: 11.2% for the first, -18.2% for the second.

Going from `O=C(NCCC1CCCCN1S(=O)(=O)c1ccc(F)cc1)C(=O)Nc1ccccc1` (stereo not shown) to `O=C(Nc1ccccc1N1CCCCC1)c1ccccc1F`, the “hERG current change (%, negative = inhibition) at 1uM” value falls from 7.03% to -5.76%.

Going from `CNC(=S)Nc1cc(C(=O)N2CCCC2)ccc1N1CCCC1` to `O=C(Nc1cc(C(=O)N2CCCC2)ccc1N1CCCC1)C1CC1`, the “hERG current change (%, negative = inhibition) at 1uM” value falls from 2.01% to -1.85%.

Compared with `O=C(Nc1cc(C(=O)N2CCCC2)ccc1N1CCCC1)c1ccccc1F`, `O=C(Nc1cc(C(=O)N2CCCC2)ccc1N1CCCC1)c1ccccc1` is lower in “hERG current change (%, negative = inhibition) at 1uM” value: -82.8% for the first, -83.5% for the second.

Going from `O=C(Nc1ccc(C(=O)N2CCOCC2)cc1)c1cccs1` to `O=C(NCc1ccco1)c1ccc2c(=O)n(Cc3ccco3)c(SCC(=O)N3CCCC3)nc2c1`, the “hERG current change (%, negative = inhibition) at 1uM” value falls from 20.3% to -66.9%.

First: CCOc1cccc(/C=N/N2C(C)CCCC2C)c1O (stereo not shown)
Second: O=C(CN1C(=O)CSC1=O)N1CCCC(Nc2ccc(F)cc2)C1 (stereo not shown)
The “hERG current change (%, negative = inhibition) at 1uM” value of the first is lower: 2.07% for the first, 11.5% for the second.

First: CCCCCCOc1ccc(CN2CCN(C)CC2)cc1
Second: COc1ccc(CNC(=O)CSc2n[nH]c(N)n2)cc1
The “hERG current change (%, negative = inhibition) at 1uM” value of the first is lower: -0.56% for the first, 14.9% for the second.

First: CC(=O)/C=C\c1ccccc1OC(=O)c1cc2ccccc2oc1=O
Second: O=C(Oc1ccc2ccc(=O)oc2c1)c1ccco1
The “hERG current change (%, negative = inhibition) at 1uM” value of the first is higher: 16.3% for the first, -53.7% for the second.

Going from `CC(C)c1csc(CN2CCC(N3CCC(C(=O)NCC4CCCO4)CC3)CC2)n1` (stereo not shown) to `O=C(NCC1CCCO1)c1ccc2c(=O)n(CC3CCCO3)c(SCC(=O)N3CCCC3)nc2c1` (stereo not shown), the “hERG current change (%, negative = inhibition) at 1uM” value falls from 9.96% to 5.44%.

Going from `COc1ccc(OC)c(C2C(C#N)=C(N)Oc3c2c(C)nn3-c2cccc(Cl)c2)c1` (stereo not shown) to `COc1ccc(CCNC(=O)CSc2n[nH]c(N)n2)cc1OC`, the “hERG current change (%, negative = inhibition) at 1uM” value rises from 7.28% to 18.1%.

Compared with `COCCCn1c(SCC(=O)Nc2cccc(C)n2)nnc1-c1ccco1`, `CCCCn1c(SCC(=O)Nc2cccc(C)n2)nnc1-c1ccco1` is lower in “hERG current change (%, negative = inhibition) at 1uM” value: -20.6% for the first, -78% for the second.

Going from `COc1ncnc2c1oc1nc(CC(C)C)c3c(c12)CC(C)(C)OC3` to `COc1ccc(CNC(=O)CSc2n[nH]c(N)n2)cc1OC`, the “hERG current change (%, negative = inhibition) at 1uM” value falls from -10.6% to -73.4%.

Compared with `CCOC(=O)/C(C(C)=O)=C1\OC(=O)c2ccccc21`, `O=C(O)C1Nc2ccc(C(F)(F)F)cc2C2OCCC12` (stereo not shown) is higher in “hERG current change (%, negative = inhibition) at 1uM” value: 8.9% for the first, 10.7% for the second.
